Compounds with a hit are over-represented: about 7% of the library has one in this group of screens.
a7 integrin act: integrin-mediated muscular dystrophy alleviation activation; alpha7betagal myoblasts, beta-gal FDG fluorescence, 48 h; Potency, µM (titrated, usually from 38.3 µM), for inactives: at the top dose activation, actives largely listed as activators; actives 0.064% (n = 350,000); AID 624291;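 note: potency is the fitted concentration of half-maximal effect; 100% = response of the positive control SU9516; nearly all actives have a fitted effect of over 60% in size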
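alpha7betagal+/- myoblasts (passage 13, 250/well) treated 48 h at 37C with compounds at 1:260 dilution of DMSO stock. Lysed, then beta-galactosidase activity read as FDG fluorescence (ex 480/em 540) after 30 min, with pre-read for autofluorescence.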
IL1B secr inh: inflammasome signaling inhibition, IL-1 beta readout; THP-1 LPS/ATP IL-1B secretion, AlphaLISA, 16 h; hits give low values; activity change, % at 57.5 µM; actives 4.7% (n = 360,000); in the data active = activity change below about -50%; inconclusive = mostly about -30% to -49%; note: % is set by controls: 0 for no effect and ±100 for the full control effect
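Secreted IL-1B measured by AlphaLISA bead assay after 16 h compound exposure of THP-1 cells; compounds (final up to 57.5 uM) added 1 h before LPS (250 ng/mL) and ATP (1.25 mM) stimulation; lower signal means less secretion.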
DRD3 antagonist: antagonists of human D3 dopamine receptor; P35462; D3R cells, DiscoveRx beta-arrestin luminescence, antagonist mode; hits give low values; max response, negative = inhibition, %; actives 2.5% (n = 360,000); AID 652054; in the data active = max response below about -50%; inconclusive = no clear call, values can overlap the other calls; note: % is set by controls: 0 for no effect and ±100 for the full control effect
Target sequence (P35462 whole entry, looked up): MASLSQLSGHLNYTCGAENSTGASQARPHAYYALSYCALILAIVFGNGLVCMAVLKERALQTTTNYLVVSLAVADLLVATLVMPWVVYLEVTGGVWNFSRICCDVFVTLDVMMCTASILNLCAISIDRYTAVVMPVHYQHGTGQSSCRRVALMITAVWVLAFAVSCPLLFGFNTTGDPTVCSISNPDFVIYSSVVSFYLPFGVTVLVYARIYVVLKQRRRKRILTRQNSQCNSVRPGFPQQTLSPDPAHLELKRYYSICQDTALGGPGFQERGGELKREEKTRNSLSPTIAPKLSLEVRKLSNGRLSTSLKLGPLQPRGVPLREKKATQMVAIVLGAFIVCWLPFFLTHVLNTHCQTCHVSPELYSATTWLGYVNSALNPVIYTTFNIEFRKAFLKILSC
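Cells expressing the human receptor were seeded at 1500 cells/well, incubated overnight at 37 degrees C in 5% CO2, then exposed to library compounds with dopamine controls for 90 minutes at 37 degrees C before luminescent detection.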
S2 tox: reduces viability in counter-screen for ATXN expression inhibitors | S2 cells (HEK-293 line with an ATXN2-luciferase reporter) viability, CellTiter-Fluor protease fluorescence, 24 h | Potency, µM (doses to about 56.7 µM), usual class: cytotoxic | actives 0.49% (n = 400,000); note: potency is the fitted concentration of half-maximal effect; nearly all actives have a fitted effect of over 40% in size
DRD3 agonist: agonists of human D3 dopamine receptor. D3R DiscoveRx beta-arrestin cells, luminescence, 90 min. AID 652048. P35462. max activation, %. actives 0.58% (n = 410,000); in the data active = max activation above about 30%; note: 0% is about no effect
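Agonist mode: compounds and dopamine controls were applied to plated cells for 90 min at 37 degrees C after an overnight attachment at 1500 cells/well. Luminescent read-out followed 30 - 60 minutes at room temperature with DiscoveRx detection reagent.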
ATXN2 expr inh: ATXN2 expression inhibition. HEK-293 ATXN2-luciferase reporter, luminescence, 24 h. Potency, µM (series often up to 57 µM), inactives show top-dose activity change, negative = inhibition, usual class: inhibitors. actives 0.72% (n = 360,000); note: potency is the fitted concentration of half-maximal effect; % is set by controls: 0 for no effect and ±100 for the full control effect; nearly all actives have a fitted effect of over 55% in size
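ATXN2-luciferase reporter cells (luciferase flanked by upstream and downstream ATXN2 gene portions) were treated 24 h at 37 °C with compounds at up to 57 uM. SteadyGlo luminescence gave expression; GF-AFC fluorescence gave viability.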
Starred values were filed as active, the others as inactive; i = inactive; ? = inconclusive; · = not tested or not shown; ! = not active in a repeat. Unless noted, calls come from the whole dose curve; as a rule, active = well fitted curve in the direction sought with a large enough effect; inconclusive = small, poorly fitted or top-dose-only effect, or another doubt; inactive = no such curve, though single readings can be large; an effect the other way counts as inactive or inconclusive.

SMILES	a7 integrin act	IL1B secr inh	DRD3 antagonist	S2 tox	DRD3 agonist	ATXN2 expr inh
OC(CNCCNc1ncccc1C(F)(F)F)Cn1ccc2ccccc21 (stereo not given)	-50%	-56*	?	i	-13	·
CC(=O)Oc1ccc(-c2csc(Nc3ccc(S(N)(=O)=O)cc3)n2)cc1	-12%	-80*	11	i	-4	-17%
O=[N+]([O-])c1cc(Cl)ccc1N1CCCCC1	-25%	?	0	i	-8	-13%
Cc1cccnc1NCc1ccc(O)c2ncccc12	-41%	100	-51*	i	-19	?
Cc1cccnc1C(NC(=O)C1CCN(Cc2ccccc2)CC1)c1ccc(F)cc1 (stereo not given)	·	-15	-55*	i	-12	-30%
Cc1cc(N2CC(C(=O)Nc3nccs3)CC2=O)ccc1C(C)C (stereo not given)	-6%	4	13	i	4	-9%
CCN(Cc1ccccc1)Cc1ccc(OCc2ccccc2)cc1	-13%	15	-84*	i	-6	·
O=C(COc1ccc(Br)cc1CNC1CCCC1)Nc1ccccc1	-30%	-63*	-15	i	-16	-9%
C=C1CSc2nc3ccccc3c(=O)n21	4%	-1	-55*	i	7	-6%
CC(NC(=O)COC(=O)c1cn(-c2ccccc2)nc1-c1cccs1)c1ccccc1 (stereo not given)	2%	-4	9	i	28	-3%
COc1ccc(OCCCN2CCCC(C)C2)cc1 (stereo not given)	-23%	16	-60*	i	-15	1%
COc1ccc(NC(=O)CSc2nnc(CCC(=O)O)c(=O)n2N)cc1	12%	-9	12	i	1	·
CC(C)/C=C(/C(=O)c1ccc(Cl)cc1Cl)n1cncn1	-13%	-71*	9	i	3	·
CSc1ccc(OC2(C)CCN(Cc3ccc(-c4ccccn4)cc3)C2)cc1 (stereo not given)	·	13	-55*	i	1	-17%
CN1C(=O)Cc2cc(S(=O)(=O)CCC(=O)Nc3ccc(F)c(Cl)c3)ccc21	·	·	·	i	-10	0%
O=C(O)c1ccc(S(=O)(=O)N2CCSCC2)cc1	13%	3	-6	i	4	7%
CCc1ccccc1NC(=O)Cn1c(-c2nonc2N)nc2ccccc21	·	·	·	·	3	·
O=C(COC(=O)Cc1n[nH]c(=O)c2ccccc12)NNC(=O)c1ccc(Br)cc1	9%	41	?	i	1	9%
C/C(=N\OCC(=O)NC12CC3CC(CC(C3)C1)C2)c1cc2ccccc2o1	-28%	-91*	0	i	-12	7%
N#C/C(=C\c1ccccc1[N+](=O)[O-])c1nc(C2CC2)cs1	-33%	-78*	?	i	-14	24%
COc1ccc(CC(=O)Nc2cc(-c3cn4cccnc4n3)ccc2C)cc1OC	·	·	·	·	-15	·
CCOc1ccccc1NC(=O)c1nc(S(=O)(=O)Cc2cccc(C)c2)ncc1Cl	-35%	0	-96*	32µM*!	-23	-12%
O=C(N/N=C(\c1ccccc1)c1ccccn1)c1cccc([N+](=O)[O-])c1	14%	24	-74*	?	-12	·
CC(=O)c1c(C)[nH]c(C(=O)CN2C(=O)NC(C)(c3ccc(C)cc3)C2=O)c1C (stereo not given)	24%	12	19	i	-2	-12%
Cn1c(=O)cc(N2CCN(C(=O)c3ccco3)CC2)[nH]c1=O	17%	15	-113*	i	-12	0%
SMILES	a7 integrin act	IL1B secr inh	DRD3 antagonist	S2 tox	DRD3 agonist	ATXN2 expr inh
CC(Nc1nc(-c2ccccc2O)nc2ccccc12)c1ccccc1 (stereo not given)	-35%	21	-4	i	-24	-5%
COc1ccc(Oc2cnn(-c3ccccc3)c(=O)c2Br)cc1	-47%	-63*	11	i	-3	0%
COc1ccc(/C=N/Nc2nc(NCc3ccco3)nc(Nc3ccc(OC)cc3)n2)cc1	13%	-5	9	i	0	7%
CC[n+]1c(/C=C/c2ccc(N(C)C)cc2)ccc2ccccc21	?	-99*	3	·	3	?
O=C(CCC(=O)N1CCN(Cc2ccccc2)CC1)Nc1nnc(C2CCCCC2)s1	2%	1	9	i	-2	-5%
COc1ccccc1N(CC(=O)NCCSCc1ccco1)S(=O)(=O)c1ccccc1	12%	0	10	i	2	-3%
CN(C(=O)COC(=O)c1ccc(C(C)(C)C)cc1)C1CCS(=O)(=O)C1 (stereo not given)	24%	2	3	i	10	5%
CCCn1c(=O)c2sccc2n2c(CCCC(=O)NCc3ccccc3)nnc12	·	·	·	·	6	·
CCN1C(=O)c2ccccc2Sc2ccc(C(=O)NCCCN(CC(C)C)CC(C)C)cc21	-1%	-65*	17	i	-24	-8%
O=C1CC(c2ccco2)CC2=C1C1c3ccccc3C(=O)N1c1ccccc1N2 (stereo not given)	20%	-94*	8	?	-3	7%
C/C=C/c1c(F)c(F)c(Oc2ccc(C(=O)O)cc2)c(F)c1F	6%	16	-12	?	31*	12%
N#C/C(=C/c1cn(-c2ccccc2)nc1-c1cccc(OCc2ccccc2)c1)C(=O)NCCCn1ccnc1	-62%	-75*	-14	?	6	?
CCCCNC(=O)c1cc2c(-c3ccc(Cl)cc3)nn(C)c2s1	-17%	19	37	i	-3	9%
COc1ccc(CCNc2ncnc3c2cnn3-c2ccc(C)c(Cl)c2)cc1	·	·	·	i	30*	22%
O=C(COC(=O)c1ccccc1Br)NC(=O)NCc1ccccc1	-7%	-13	7	i	6	0%
CC(=O)Oc1ccc2ccccc2c1C(NC(=O)C(C)C)c1cccc([N+](=O)[O-])c1 (stereo not given)	-34%	-74*	-20	i	-2	-35%
S=C(NC1CCCCC1)N1CCCCC1	-20%	-5	-2	i	-9	-5%
CC1(C)CC(=O)C(C=Nc2cc(C(=O)c3ccccc3)ccc2N)=C(O)C1	-4%	-10	-125*	i	-27	50%
Cc1nn2c(=O)cc(COC(=O)c3ccc(C(C)(C)C)cc3)nc2s1	·	·	·	i	12	-8%
Cc1nn(CCC#N)c(NC(=O)c2ccc(Cl)cc2Cl)c1P(=O)(Nc1ccc([N+](=O)[O-])cc1)N1CCOCC1 (stereo not given)	6%	-6	-11	i	-32	-14%
COc1cc(C(=O)Nc2ccccc2N2CCOCC2)ccc1OCc1c(C)noc1C	2%	?	-10	?	7	0%
OC(CNCCC1C=Nc2ccccc21)Cn1c2ccc(Cl)cc2c2cc(Cl)ccc21 (stereo not given)	-69%	-110*	20	·	19	32µM*
CCOc1ccc(N2C(=O)CC(Cc3ccccc3OC)C2=O)cc1 (stereo not given)	9%	2	10	i	3	0%

Bioassay records (PubChem BioAssay)
